High-throughput results: PubChem BioAssay, The Scripps Research Institute Molecular Screening Center
Rows were chosen to be rich in hits. Some 3.5% of all compounds tested hit in one or more screens of this group.
MITF inh – blocks human microphthalmia-associated transcription factor | AID 1259374 | 0.91% of 650,000 active | O75030 | AlphaScreen MITF homodimerization, bead proximity signal | inhibition, % at 2.6 µM; in the data active = inhibition above about 50%;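 also: 0% = vehicle wells with protein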
Target sequence (O75030 whole entry, looked up): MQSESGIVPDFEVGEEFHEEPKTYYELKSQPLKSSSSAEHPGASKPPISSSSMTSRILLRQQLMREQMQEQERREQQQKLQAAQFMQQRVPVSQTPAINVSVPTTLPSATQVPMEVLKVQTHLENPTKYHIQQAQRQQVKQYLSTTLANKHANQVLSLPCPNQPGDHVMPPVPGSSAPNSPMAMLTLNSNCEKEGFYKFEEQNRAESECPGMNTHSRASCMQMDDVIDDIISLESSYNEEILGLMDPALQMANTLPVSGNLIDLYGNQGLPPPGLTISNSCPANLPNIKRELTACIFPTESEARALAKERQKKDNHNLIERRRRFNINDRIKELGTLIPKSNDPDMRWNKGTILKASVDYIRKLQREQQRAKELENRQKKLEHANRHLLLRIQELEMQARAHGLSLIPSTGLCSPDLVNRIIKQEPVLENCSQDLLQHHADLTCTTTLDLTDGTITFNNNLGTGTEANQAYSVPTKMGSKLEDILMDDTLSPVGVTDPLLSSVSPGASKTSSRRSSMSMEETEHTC
FBW7 activator – human FBW7 E3 ligase activation, primary screen. AID 1259310. normalized activity (activation), % at 26.1 µM. 0.13% of 650,000 active. AlphaScreen FBW7–phospho-cyclin E peptide binding, activator screen; in the data active = normalized activity above about 1.9%;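 also: purified mutant Fbw7 with reduced substrate affinity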
GPR151 ag – human GPR151 activation; 1% of 650,000 active; AID 1508602; Q8TDV0; PathHunter beta-arrestin GPR151 cells, luminescence; activation, % at 11.2 µM; in the data active = activation above about 4.9%;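 also: 0% = median of compound wells and 100% = cells with positive control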
TEAD-YAP block – TEAD-YAP interaction inhibition; HEK-TIYL cells, TEAD-Gal4/YAP UAS-luciferase luminescence; inhibition, % at 9.12 µM; 1.4% of 640,000 active; in the data active = inhibition above about 32%;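 also: 0% = median of test compound wells and 100% = reference inhibitor wells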
MITF inh conf – human MITF inhibition, confirmation. AlphaScreen MITF homodimerization, biotin/His-MITF beads. AID 1259372. 16% of 4,700 active. inhibition, % at 2.6 µM. shares compounds with MITF inh;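 active = inhibition above a cutoff derived from the DMSO control wells, cut at about 28% in these data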;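 also: 0% = MITF dimer wells with DMSO only; inhibitors lower the bead chemiluminescence by keeping MITF from dimerizing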
AS interf ctr – AlphaScreen optical interference, counter-screen; shares compounds with MITF inh; LysRS AlphaScreen counterscreen, signal interference, triplicate; inhibition, % at 2.6 µM; 7.6% of 4,700 active; AID 1259376;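 active = inhibition above a cutoff derived from the DMSO control wells, cut at about 30% in these data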
Active calls of the source: *.

For CCSc1nnc(NC(=O)Cn2c[n+]([N-][N+](=O)[O-])cn2)s1 the results were MITF inh 8.4, FBW7 activator 0.0, GPR151 ag -0.7 and TEAD-YAP block -4.1.
Screening Cc1cccc(CN2CCN(C(=O)COc3ccccc3)CC2)c1 returned MITF inh 53.1*, FBW7 activator 0.2, GPR151 ag -0.9, TEAD-YAP block 9.5, MITF inh conf 2.2 and AS interf ctr 2.1.
Screening c1ccc(CN2CCN(c3ccccc3)CC2)cc1 returned MITF inh 20.1, FBW7 activator -0.2, GPR151 ag -1.2 and TEAD-YAP block -5.2.
For COc1cc(CN2CCN(C(C)C)C(CCO)C2)cc2c1OCO2 (stereo not given) the results were MITF inh 12.6, FBW7 activator 0.3, GPR151 ag 0.3 and TEAD-YAP block 6.5.
Screening Cc1ccc(OCC(=O)N2CCN(Cc3cccc(C)c3)CC2)cc1 returned MITF inh 51.2*, FBW7 activator 0.0, GPR151 ag 0.5, TEAD-YAP block 7.6, MITF inh conf 1.4 and AS interf ctr 2.6.
`COc1cc(OC)c(OC)cc1CN1CCN(C(C)C)CC1` gave MITF inh 68.2*, FBW7 activator -0.1, GPR151 ag -2.0, TEAD-YAP block 6.6, MITF inh conf 4.3 and AS interf ctr 2.8.
For C[C@@H]1C[C@@H]2[C@H]([C@@H]3C=C(COC(=O)c4ccccc4)[C@@H](O)[C@]4(O)[C@@H](O)C(OC(=O)c5ccccc5)=C[C@@]14C3=O)C2(C)C the results were MITF inh -10.0, FBW7 activator -0.1, GPR151 ag 1.7 and TEAD-YAP block -49.1.
For COc1cc(C(=O)CN(C)C2CCCCC2)cc(OC)c1OC the results were MITF inh -6.0, FBW7 activator 0.1, GPR151 ag 0.0 and TEAD-YAP block -4.5.
Screening O=C(COc1ccccc1)N1CCN(Cc2cccnc2)CC1 returned MITF inh 81.5*, FBW7 activator 0.2, GPR151 ag -0.4, TEAD-YAP block 0.6, MITF inh conf 8.8 and AS interf ctr 17.6.
For O=c1c2ccccc2nc(/C=C/c2ccccc2)n1-c1cccc(C(F)(F)F)c1 the results were MITF inh 4.6, FBW7 activator 0.2, GPR151 ag 4.0 and TEAD-YAP block -41.1.
Screening Fc1cccc(CN2CCN(Cc3ccc(Cl)cc3)CC2)c1 returned MITF inh 70.0*, FBW7 activator -0.1, GPR151 ag -0.4, TEAD-YAP block 2.5, MITF inh conf 6.7 and AS interf ctr 7.5.
`Clc1ccc(CN2CCN(Cc3ccccc3Cl)CC2)cc1` gave MITF inh 78.5*, FBW7 activator -0.3, GPR151 ag 0.4, TEAD-YAP block -15.5, MITF inh conf -6.3 and AS interf ctr -3.2.
`CCN1CCN(Cc2c(Cl)cccc2Cl)CC1` gave MITF inh 68.6*, FBW7 activator -0.2, GPR151 ag -0.2, TEAD-YAP block 7.2, MITF inh conf -1.6 and AS interf ctr 2.4.
COc1cccc(CN2CCN(Cc3ccccc3)CC2)c1OC was read as MITF inh 68.6*, FBW7 activator -0.2, GPR151 ag -0.6, TEAD-YAP block 1.4, MITF inh conf 3.4 and AS interf ctr 11.8.
`CCC(C)N1CCN(Cc2cccc(OC)c2OC)CC1` (stereo not given) gave MITF inh 78.2*, FBW7 activator 0.4, GPR151 ag -0.1, TEAD-YAP block -12.6, MITF inh conf 3.9 and AS interf ctr 7.7.
CC1=CC(=O)NP(=O)(Oc2ccc(Cl)cc2)N1 (stereo not given) was read as MITF inh 8.6, FBW7 activator 0.3, GPR151 ag -0.1 and TEAD-YAP block 7.1.
`O=C1NC(=O)C(=Cc2cc(Cl)ccc2OCc2ccc(C(=O)O)cc2)C(=O)N1` gave MITF inh 5.3, FBW7 activator -0.8, GPR151 ag 1.2 and TEAD-YAP block 0.0.
For Cc1ccc2c(c1)C1CN(C)CCC1N2C(=O)C1CCCC1 (stereo not given) the results were MITF inh 2.6, FBW7 activator 0.1, GPR151 ag 0.1 and TEAD-YAP block -8.4.
CN1CCN(Cc2ccc([N+](=O)[O-])s2)CC1 was read as MITF inh 56.0*, FBW7 activator 0.1, GPR151 ag 2.6, TEAD-YAP block -2.2, MITF inh conf 6.5 and AS interf ctr 12.1.
Screening CC(C)N1CCN(Cc2cccnc2)CC1 returned MITF inh 73.8*, FBW7 activator -0.1, GPR151 ag 0.4, TEAD-YAP block 12.6, MITF inh conf 4.2 and AS interf ctr 7.4.
